Some test systems named below: SK-MEL-2 melanoma; EKVX NSCLC; SN12C renal; UO-31 renal; TK-10 renal; ACHN renal; CAKI-1 renal; A498 renal; CCRF-CEM leukemia; MOLT-4 leukemia.
Common to all, as to experiment: NCI-60 one-dose screen, 48 h (100 = growth as untreated, 0 = no growth, -100 = all killed)
What all share (conditions): 10 µM unless noted

Each structure is given as a SMILES string. About 83,000 compounds went through this panel and 20% of them were active in at least one assay; those are over-represented in the sample as a whole.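 96-well plates, one dose, 48 hours. Percent growth reported; active if below 10.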 Values without a mark were called inactive. The source made the active and inactive calls.

In the case of `COc1cc(/C=C2\CN(S(=O)(=O)c3ccccc3)C/C(=C\c3cc(CN4CCCCC4)c(O)c(OC)c3)C2=O)cc(CN2CCCCC2)c1O`, the growth is 104% in the assay with SK-MEL-2 melanoma; -36.4% (active) in the assay with EKVX NSCLC; -42.4% (active) in the assay with SN12C renal; -96.6% (active) in the assay on UO-31 renal; -38.8% (active) in the assay with TK-10 renal; 27.9% in the assay on ACHN renal. For the same molecule, the growth in the assay on CAKI-1 renal was -89.2% (active); with A498 renal, 95%; with CCRF-CEM leukemia, -2.62% (active); with MOLT-4 leukemia, -20.6% (active).
With `CN1CCN(Cc2ccc(NC(=O)c3cncc(C#Cc4cnc5ccc(Cl)nn45)c3)cc2C(F)(F)F)CC1`, the growth is -46.1% (active) in the assay on SK-MEL-2 melanoma; -22% (active) with EKVX NSCLC; 0.38% (active) in the assay on SN12C renal; -11.5% (active) in the assay on UO-31 renal; 5.85% (active) in the assay on TK-10 renal; 1.09% (active) in the assay on ACHN renal. The growth in the assay with CAKI-1 renal is -13.6% (active); with A498 renal, -8.2% (active); with CCRF-CEM leukemia, 2.17% (active); in the assay with MOLT-4 leukemia it was 3.14% (active).
Turning to `O=C(C1CCCCC1)[C@@H]1[C@]2(C(=O)NC3CCCCC32)[C@@H]2CCCN2[C@@]12C(=O)NC1CCC(Cl)CC12` (stereo not given in full), the growth in the assay with SK-MEL-2 melanoma is -79.2% [100 µM] (active); in the assay with EKVX NSCLC, -89.5% [100 µM] (active); with SN12C renal it was -80% [100 µM] (active); with UO-31 renal it was -73% [100 µM] (active); with TK-10 renal, -81.1% [100 µM] (active); in the assay with ACHN renal, -97.8% [100 µM] (active). Also, the growth in the assay with CAKI-1 renal was -82.7% [100 µM] (active); with A498 renal, -94.8% [100 µM] (active); in the assay on CCRF-CEM leukemia, -49% [100 µM] (active); in the assay on MOLT-4 leukemia it was -57.3% [100 µM] (active).
As to `Cc1ccc(C2CC(c3nc(-c4ccc(Cl)cc4)oc3C)=NN2C(=O)c2ccncc2)cc1` (stereo not given), the growth in the assay on SK-MEL-2 melanoma was 92.9%; with EKVX NSCLC, 91.3%; with SN12C renal it was 86.8%; with UO-31 renal, 58.2%; in the assay on TK-10 renal, 106%; in the assay with ACHN renal, 87.3%. For the same molecule, the growth was 69.2% with CAKI-1 renal, 82.6% in the assay on A498 renal, 90.7% in the assay with CCRF-CEM leukemia and 64.7% with MOLT-4 leukemia.
As to `COc1cccc(/C=N/NC(=O)c2ccccc2N2CCCC2)c1O`, the growth in the assay with SK-MEL-2 melanoma is -7.25% (active); in the assay on EKVX NSCLC, 41.7%; with SN12C renal it was 78.8%; with UO-31 renal, 30.4%; in the assay on TK-10 renal, 74.9%; with ACHN renal it was 31.1%. For the same molecule, the growth in the assay with CAKI-1 renal was 0.778% (active); with A498 renal, 67.1%; with CCRF-CEM leukemia it was -14% (active); in the assay on MOLT-4 leukemia, 30.7%.
As to `COc1ccc2c(c1)/C(=N/c1n[nH]c(=S)s1)C(=O)N2`, the growth with SK-MEL-2 melanoma is 105%; in the assay with EKVX NSCLC, 98.6%; in the assay on SN12C renal it was 97.8%; in the assay on UO-31 renal, 74.3%; in the assay with TK-10 renal it was 115%; in the assay on ACHN renal it was 83.6%. Also, the growth with CAKI-1 renal was 78.4%; in the assay with A498 renal, 89.9%; in the assay with CCRF-CEM leukemia, 44.5%; with MOLT-4 leukemia, 76.2%.
In the case of `CC(=O)c1sc2sc(C(C)=O)c(C)c2c1C`, the growth is 107% in the assay on SK-MEL-2 melanoma; 42.8% in the assay on EKVX NSCLC; 98% with SN12C renal; 88.4% with UO-31 renal; 74.9% in the assay with TK-10 renal; 98.9% in the assay on ACHN renal. For the same molecule, the growth was 86.4% in the assay on CAKI-1 renal, -82.4% (active) with A498 renal, 63.6% with CCRF-CEM leukemia and 85.5% in the assay on MOLT-4 leukemia.
On to `CNC1=C([N+](=O)[O-])C(c2ccc(OC)cc2)C(C#N)=C(c2cccs2)O1` (stereo not given), for which the growth in the assay with SK-MEL-2 melanoma was 119%; with EKVX NSCLC it was 104%; in the assay on SN12C renal, 105%; with UO-31 renal, 80.6%; in the assay on TK-10 renal, 124%; in the assay on ACHN renal it was 109%. The growth is 94.2% in the assay on CAKI-1 renal, 117% in the assay with A498 renal, 108% in the assay with CCRF-CEM leukemia and 101% in the assay with MOLT-4 leukemia.
Take `N#Cc1cccc(C2C3=C(COC3=O)N(CCO)c3cc4c(cc32)CCC4)c1` (stereo not given): the growth in the assay on SK-MEL-2 melanoma was 24.5%; in the assay on EKVX NSCLC it was 41.4%; in the assay with SN12C renal, 34.3%; in the assay with UO-31 renal, 39%; in the assay with TK-10 renal, 54.2%; with ACHN renal it was 26%. Also, the growth was 34.7% in the assay with CAKI-1 renal, -6.54% (active) in the assay with A498 renal, 7.42% (active) with CCRF-CEM leukemia and 13.5% in the assay with MOLT-4 leukemia.
As for `Nc1nc(N)c(N=Nc2ccccc2)c(-c2ccccc2)n1`, the growth with SK-MEL-2 melanoma is 85.3%; with EKVX NSCLC, 51.3%; with SN12C renal, 56%; in the assay with UO-31 renal, 36%; in the assay on TK-10 renal, 55.1%; in the assay on ACHN renal it was 60.4%. Moreover, the growth with CAKI-1 renal is 45.3%; in the assay with A498 renal, 31%; with CCRF-CEM leukemia it was 52.6%; in the assay on MOLT-4 leukemia, 46.6%.
Take `NC(=O)c1c(NC(=O)c2cccs2)sc2c1CCC(=O)C2`: the growth with SK-MEL-2 melanoma was 81.6%; with EKVX NSCLC it was 69.6%; with SN12C renal, 44.9%; in the assay on UO-31 renal it was 28.8%; in the assay with TK-10 renal it was 59.8%; with ACHN renal, 22%. Also, the growth was -1.29% (active) in the assay with CAKI-1 renal, 95% in the assay with A498 renal, 8.75% (active) in the assay with CCRF-CEM leukemia and 13.6% in the assay on MOLT-4 leukemia.
On to `C[C@H](C(=O)N(CCc1ccc(Cl)c(Cl)c1)Cc1cncs1)[C@@H]1CC[C@H](C[C@H](C)n2cc(CN3CCC(c4ccc(Cl)cc4)CC3)nn2)O1`, for which the growth with SK-MEL-2 melanoma was 106%; in the assay with EKVX NSCLC it was 95.4%; in the assay on SN12C renal it was 97.5%; in the assay on UO-31 renal, 82.2%; with TK-10 renal it was 104%; in the assay on ACHN renal, 102%. The growth is 87.9% with CAKI-1 renal, 108% in the assay on A498 renal, 94.3% in the assay with CCRF-CEM leukemia and -70% (active) in the assay with MOLT-4 leukemia.
As to `COc1ccc(C(=O)N2c3ccccc3Sc3ccccc32)c(C(F)(F)F)c1`, the growth is 47% in the assay with SK-MEL-2 melanoma; 45.6% in the assay on EKVX NSCLC; 40.1% with SN12C renal; 39.8% in the assay with UO-31 renal; 57.4% in the assay with TK-10 renal; 32.5% with ACHN renal. Also, the growth with CAKI-1 renal was 31.8%; in the assay with A498 renal, 8.71% (active); in the assay with CCRF-CEM leukemia, 22.4%; with MOLT-4 leukemia, 15.1%.
Consider `Cc1ccc2nc(-c3ccc(C(=O)NNC(=S)Nc4ccccc4)cc3)[nH]c2c1`, for which the growth in the assay on SK-MEL-2 melanoma is 112%; in the assay on EKVX NSCLC, 93.2%; in the assay on SN12C renal it was 93.9%; in the assay on UO-31 renal it was 89.8%; in the assay on TK-10 renal, 151%; in the assay on ACHN renal, 99.6%. Also, the growth in the assay with CAKI-1 renal was 95.3%; in the assay on A498 renal, 46.6%; in the assay on CCRF-CEM leukemia, 88.8%; in the assay with MOLT-4 leukemia, 83.3%.

The values are drawn from PubChem BioAssay (NCI).
